# Screening results (PubChem)
# Cycloheximide cs – affects cycloheximide protein synthesis inhibition readout, counter-screen; cell reporter, cycloheximide protein synthesis inhibition counterscreen; max response, %; actives 12% (n = 300,000); in the data active = max response mostly above about 13%, no sharp cut-off; inactive = mostly below about 14%; note: read at 38.3 µM for the half of the compounds with a filed dose; 0% is about no effect
# Sm TGR inh – S. mansoni TGR enzyme inhibition; Q962Y6; purified TGR, DTNB reduction, TNB absorbance 405 nm; Potency, µM (doses to about 114 µM), without a hit: at the top dose activity change, negative = inhibition, actives largely listed as inhibitors; actives 3% (n = 360,000); AID 485364; note: potency is the fitted concentration of half-maximal effect; % is set by controls: 0 for no effect and ±100 for the full control effect; nearly all actives have a fitted effect of over 60% in size
#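 Kinetic colorimetric format: TGR-catalysed, NADPH-driven DTNB reduction monitored via TNB absorbance. Enzyme dispensed at 20 nM; compound exposure 15 min at room temperature before reaction start.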
# Giardia FBPA inh – blocks Giardia fructose-bisphosphate aldolase activity; A8B2U2; purified Giardia FBPA; Potency, µM (series often up to 59.6 µM), without a hit: at the top dose activity, negative = inhibition, most hits filed as inhibitors; actives 0.71% (n = 290,000); note: potency is the fitted concentration of half-maximal effect; % is set by controls: 0 for no effect and ±100 for the full control effect; nearly all actives have a fitted effect of over 55% in size
#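 40 nM FBPA preincubated 10 min at RT with compound (up to 57.5 uM final), then substrate plus GAPDH/TPI/NAD/arsenate coupling and diaphorase/resazurin added. Fluorescence read after 20 min at RT, 525/598 nm.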
# Shiga toxin inh – blocks Shiga toxin action in Vero cells | Vero cells, Shiga toxin protein synthesis inhibition reporter | inhibition, % at 38.7 µM | actives 9.2% (n = 290,000); in the data active = inhibition mostly above about 28%, no sharp cut-off; inactive = mostly below about 43%; note: 0% is about no effect
# LmPK inh – blocks Leishmania mexicana pyruvate kinase activity; Q27686; purified LmPK, Kinase-Glo ATP luminescence, 1 h; Potency, µM (doses to about 57.5 µM), without a hit: at the top dose activity change, negative = inhibition, actives largely listed as inhibitors; actives 0.37% (n = 290,000); AID 1721; note: potency is the fitted concentration of half-maximal effect; % is set by controls: 0 for no effect and ±100 for the full control effect
# Target sequence (Q27686 whole entry, looked up): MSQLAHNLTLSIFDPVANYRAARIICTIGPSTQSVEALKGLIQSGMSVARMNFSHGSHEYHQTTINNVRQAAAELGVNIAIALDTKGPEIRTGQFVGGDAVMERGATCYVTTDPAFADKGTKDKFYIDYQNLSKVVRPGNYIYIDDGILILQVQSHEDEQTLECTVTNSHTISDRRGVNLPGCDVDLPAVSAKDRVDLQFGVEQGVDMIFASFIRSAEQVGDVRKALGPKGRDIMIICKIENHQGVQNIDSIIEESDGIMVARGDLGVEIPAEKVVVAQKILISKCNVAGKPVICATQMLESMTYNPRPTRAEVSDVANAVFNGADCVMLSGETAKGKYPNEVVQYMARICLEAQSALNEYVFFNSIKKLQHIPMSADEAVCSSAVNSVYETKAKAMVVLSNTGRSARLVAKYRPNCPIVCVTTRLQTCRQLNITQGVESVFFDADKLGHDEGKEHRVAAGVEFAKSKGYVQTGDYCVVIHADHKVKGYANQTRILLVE
#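 qHTS format; LmPK 0.1 nM; substrates PEP 0.5 mM and ADP 0.1 mM. One-hour room-temperature incubation, then coupled luciferase luminescence; 0.5 nM enzyme wells mark activation.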
# TbPYK inhibitor – blocks Trypanosoma brucei pyruvate kinase; Q57TT1; TbPYK enzyme, Kinase-Glo Plus ATP luminescence, 45 min; Potency, µM (highest dose often 76.8 µM), inactives show top-dose activity, negative = inhibition, most hits filed as inhibitors; actives 0.12% (n = 410,000); AID 624173; note: potency is the fitted concentration of half-maximal effect; % is set by controls: 0 for no effect and ±100 for the full control effect; nearly all actives have a fitted effect of over 50% in size
#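 In this concentration-response screen, enzyme-free wells defined baseline while DMSO plates tracked drift. Each reaction combined TbPYK, substrate, compound and 130 uM ADP for 45 min at room temperature. Kinase-Glo Plus luminescence gave the signal.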
# * marks the source's active call; other numbers are inactive results; ? = inconclusive; / = not tested or not shown; + = active, no number; [ ] = dose if it differs, or a comment. Shown is part of a subset that was picked to be rich in hits. Unless noted, calls come from the whole dose curve; as a rule, active = well fitted curve in the direction sought with a large enough effect; inconclusive = small, poorly fitted or top-dose-only effect, or another doubt; inactive = no such curve, though single readings can be large; an effect the other way counts as inactive or inconclusive.
SMILES,Cycloheximide cs,Sm TGR inh,Giardia FBPA inh,Shiga toxin inh,LmPK inh,TbPYK inhibitor
O=C(O)CSc1ccc(NC(=O)Nc2ccccc2F)cc1,5,8%,9%,24,16µM*,?
O=C(COC(=O)CCc1c[nH]c(=O)[nH]1)Nc1ccccc1,9,40µM*,?,-13,-6%,6%
Cc1cc(NC(=O)CSc2ncccc2C(=O)O)no1,-2,-3%,4%,2,-1%,3%
Brc1cccc(-c2cnco2)c1,-2,1%,2%,15,-3%,1%
CCOc1cccc2oc(-c3ccccc3Cl)cc(=O)c12,59*,/,1%[89.2 µM],+,/,/
COc1ccc(-c2nc(C#N)c(NCCc3ccccc3)o2)cc1OC,22*,6%,-3%,50,-1%,-5%
CCOC(=O)N1CCN(S(=O)(=O)N2CCCC(C(=O)NCc3ccc(C)cc3)C2)CC1 (configuration not stated),/,/,/,/,/,-3%
O=C(NCc1cnn(-c2ccccc2)c1)C1CCC(=O)N(C2CC2)C1 (configuration not stated),-2,-7%,/,-12,-1%,-1%
CCC1=C2CC[C@H]3C(=O)N(c4ccccc4)C(=O)[C@H]3[C@H]2[C@@]2(Cc3ccccc3)C(=O)N(CC(=O)OC)C(=O)N2C1=O,/,/,5%,/,/,/
Cc1cccc(C(=O)NNC(=O)c2ccc(F)cc2)c1,14*,7.9µM*,2%,16,-1%,4%
CCC(=O)/C=C1/Sc2ccccc2N1CC,29*,-23%,-12%,121*,2%,?
COc1cc([N+](=O)[O-])ccc1NC(=O)N1CCCCCC1,12,32µM*,/,0,-12%,7%
O=C1CSC(=Nc2cccc(Cl)c2Cl)N1,-1,-4%,?,-9,-1%,-20%
Cc1ccc(-n2nc(C)c3c(C(=O)NCCc4ccc(S(N)(=O)=O)cc4)cc(C)nc32)cc1,/,7%,/,/,/,-2%
Cc1cccc(N2CCN(C(=O)C3CCN(Cc4nc(-c5ccc(Cl)cc5)oc4C)CC3)CC2)c1C,/,9%,/,/,/,5%
Cc1ccccc1OCC(=O)Nc1nnc(-c2ccco2)s1,1,-2%,6%,-5,2%,-2%
COc1cc(Cl)ccc1OCc1cc(C(=O)N(C)Cc2nnc(C)o2)no1,35*,-3%,/,17,-1%,-7%
Clc1ccc(-c2nnc(SCc3ccon3)o2)c(Cl)c1,37*,-1%,9%,61*,?,-3%
CC(=O)N1N=C(c2ccccc2)CC1c1cccs1 (configuration not stated),10,-3%,7%,-4,4%,-11%
COCCn1c(=O)c(-c2cccc(C#N)c2)nc2cnc(N3CCNCC3)nc21,/,/,1%,/,/,2%
CCn1cc(C(=O)NCC(OC)OC)c(=O)c2cc(S(=O)(=O)N(C)C3CCCCC3)ccc21,-1,1%,7%,1,3%,0%
O=C1/C(=C/c2cccs2)SC(=S)N1CC(=O)N1CCCCC1CCO (configuration not stated),15*,-1%,/,18,0%,-11%
COc1ccc(Nc2cc(C)c3cc(NC(=O)COc4cccc(C)c4)ccc3n2)cc1,/,6%,/,/,/,-1%
Cc1[nH]n(-c2ccccc2)c(=O)c1N=Nc1c(Cl)cccc1Cl,4,8%,?,30,6%,4%
COc1cccc(C(=O)Nc2ccc(C(=O)NCC3CCCO3)cc2)c1 (configuration not stated),/,/,/,/,/,2%
SMILES,Cycloheximide cs,Sm TGR inh,Giardia FBPA inh,Shiga toxin inh,LmPK inh,TbPYK inhibitor
FC(F)(F)c1ccccc1-c1ccc2nncn2c1,/,/,/,/,/,-5%
O=C(O)/C=C/C(=O)Nc1cccc2c1-c1ccccc1C2=O,/,/,/,/,/,2%
Cc1ccc(C(=O)C2CN(C)CC2C(=O)c2ccc(C)cc2)cc1 (configuration not stated),23*,0%,-1%,39*,1%,1%
Cc1sc2nc(-c3cccs3)oc(=O)c2c1C,43*,-5%,-6%,136*,1%,2%
Fc1ccc(CCNCc2ccccc2Cl)cc1,22*,-9%,-9%,24,3%,-1%
Cc1ccc(C)c(-c2ccc(=O)n(C(C)C(=O)Nc3ccccc3C(F)(F)F)n2)c1 (configuration not stated),/,-1%,/,/,/,-4%
Cc1cccnc1NC(=O)Nc1cccc2ccccc12,13,3%,-17%,-2,-1%,-6%
O=c1c2ccccc2nc(/C=C/c2ccccc2)n1CCCO,11,6%,-4%,6,0%,2%
Cc1nc2cc(-c3ccccc3)nn2c(C)c1CCC(=O)NCc1cccc(Cl)c1,/,-4%,/,/,/,-2%
COc1ccc(NCc2ccc(OC)c(OC)c2)cc1,15,0%,?,17,1%,/
Cc1cc(C)c(S(=O)(=O)NCC(c2ccc(N(C)C)cc2)N2CCOCC2)c(C)c1 (configuration not stated),/,-27%,/,/,/,1%
CSCCNC(=O)c1ccc(C(C)(C)C)cc1,28*,0%,-9%,92*,-11%,1%
CCc1cccc(C)c1NC(=O)CN1C(=O)c2c(c3ccccc3n2C)C1c1ccc(OC)cc1 (configuration not stated),/,-1%,/,/,/,-1%[15.4 µM]
COC(=O)CCN1CCc2cc(N=Nc3ccc([N+](=O)[O-])cc3)ccc21,39*,9%,7%,88,-23%,-18%
O=C(N/N=C/c1cccc(O)c1)c1ccccc1O,49*,3%,-4%,68*,?,6%
O=C(Nc1nc2c(s1)CCCC2)c1ccc(N2C(=O)CCC2=O)cc1,38*,-16%,/,72*,-4%,-5%
O=C(Nc1ccc(O)c2c(=O)cc(-c3ccccc3Cl)oc12)c1ccc(Cl)cc1Cl,-2,-20%,2%,-11,4%,1%
S=c1[nH]nc(CSc2nc3ccccc3s2)o1,3,-1%,21%,-3,-1%,-31%
O=C(COc1ccccc1Cl)Nc1ccc(CN2CCOCC2)cc1,21*,-19%,/,8,-2%,0%
O=C(CSc1ncn[nH]1)c1cccc([N+](=O)[O-])c1,5,-17%,?,18,-5%,-11%
CCOc1ccc(-c2nc(-c3cccnc3)no2)cc1,31*,-2%,-1%,23*,?,-14%
Cc1ccc(/C=C/C(=O)N2CCN(Cc3ccccc3)CC2)o1,16,14µM*,-15%,-37,2%,-3%
Cc1cccc(C)c1NC(=O)CNC(=O)CNC(=O)Cc1cccc2ccccc12,/,6.3µM*,/,/,/,4%
CN(C)c1ccc(C=C2C(=O)NC(=O)NC2=O)cc1,/,/,/,/,/,-26%
CC(C)NC(=O)C1CCC(Cn2c(=O)c3sccc3n(CC(=O)N3CCCC3)c2=O)CC1 (configuration not stated),/,0%,/,/,/,3%
CCOC(=O)c1c(/N=C/c2c(O)n(-c3ccccc3F)c(=S)[nH]c2=O)sc2c1CCCC2,9,11µM*,18µM*,-5,3%,-22%
